Screening data deposited in PubChem by University of Kansas High Throughput Screening Laboratory.
Shown are actives, neighbours in structure and some others; about 3.5% of the full set was active somewhere.
mHTT CaM bind: inhibitors of human mutant huntingtin-calmodulin interaction; P42858; AlphaScreen His-mHTT/GST-CaM binding, luminescence; inhibition, % at 15 µM; 190,000 compounds, 3.6% hits;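 also: 0% = both proteins with DMSO and 100% = one protein alone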
Target sequence (P42858 whole entry, looked up, stated change not applied): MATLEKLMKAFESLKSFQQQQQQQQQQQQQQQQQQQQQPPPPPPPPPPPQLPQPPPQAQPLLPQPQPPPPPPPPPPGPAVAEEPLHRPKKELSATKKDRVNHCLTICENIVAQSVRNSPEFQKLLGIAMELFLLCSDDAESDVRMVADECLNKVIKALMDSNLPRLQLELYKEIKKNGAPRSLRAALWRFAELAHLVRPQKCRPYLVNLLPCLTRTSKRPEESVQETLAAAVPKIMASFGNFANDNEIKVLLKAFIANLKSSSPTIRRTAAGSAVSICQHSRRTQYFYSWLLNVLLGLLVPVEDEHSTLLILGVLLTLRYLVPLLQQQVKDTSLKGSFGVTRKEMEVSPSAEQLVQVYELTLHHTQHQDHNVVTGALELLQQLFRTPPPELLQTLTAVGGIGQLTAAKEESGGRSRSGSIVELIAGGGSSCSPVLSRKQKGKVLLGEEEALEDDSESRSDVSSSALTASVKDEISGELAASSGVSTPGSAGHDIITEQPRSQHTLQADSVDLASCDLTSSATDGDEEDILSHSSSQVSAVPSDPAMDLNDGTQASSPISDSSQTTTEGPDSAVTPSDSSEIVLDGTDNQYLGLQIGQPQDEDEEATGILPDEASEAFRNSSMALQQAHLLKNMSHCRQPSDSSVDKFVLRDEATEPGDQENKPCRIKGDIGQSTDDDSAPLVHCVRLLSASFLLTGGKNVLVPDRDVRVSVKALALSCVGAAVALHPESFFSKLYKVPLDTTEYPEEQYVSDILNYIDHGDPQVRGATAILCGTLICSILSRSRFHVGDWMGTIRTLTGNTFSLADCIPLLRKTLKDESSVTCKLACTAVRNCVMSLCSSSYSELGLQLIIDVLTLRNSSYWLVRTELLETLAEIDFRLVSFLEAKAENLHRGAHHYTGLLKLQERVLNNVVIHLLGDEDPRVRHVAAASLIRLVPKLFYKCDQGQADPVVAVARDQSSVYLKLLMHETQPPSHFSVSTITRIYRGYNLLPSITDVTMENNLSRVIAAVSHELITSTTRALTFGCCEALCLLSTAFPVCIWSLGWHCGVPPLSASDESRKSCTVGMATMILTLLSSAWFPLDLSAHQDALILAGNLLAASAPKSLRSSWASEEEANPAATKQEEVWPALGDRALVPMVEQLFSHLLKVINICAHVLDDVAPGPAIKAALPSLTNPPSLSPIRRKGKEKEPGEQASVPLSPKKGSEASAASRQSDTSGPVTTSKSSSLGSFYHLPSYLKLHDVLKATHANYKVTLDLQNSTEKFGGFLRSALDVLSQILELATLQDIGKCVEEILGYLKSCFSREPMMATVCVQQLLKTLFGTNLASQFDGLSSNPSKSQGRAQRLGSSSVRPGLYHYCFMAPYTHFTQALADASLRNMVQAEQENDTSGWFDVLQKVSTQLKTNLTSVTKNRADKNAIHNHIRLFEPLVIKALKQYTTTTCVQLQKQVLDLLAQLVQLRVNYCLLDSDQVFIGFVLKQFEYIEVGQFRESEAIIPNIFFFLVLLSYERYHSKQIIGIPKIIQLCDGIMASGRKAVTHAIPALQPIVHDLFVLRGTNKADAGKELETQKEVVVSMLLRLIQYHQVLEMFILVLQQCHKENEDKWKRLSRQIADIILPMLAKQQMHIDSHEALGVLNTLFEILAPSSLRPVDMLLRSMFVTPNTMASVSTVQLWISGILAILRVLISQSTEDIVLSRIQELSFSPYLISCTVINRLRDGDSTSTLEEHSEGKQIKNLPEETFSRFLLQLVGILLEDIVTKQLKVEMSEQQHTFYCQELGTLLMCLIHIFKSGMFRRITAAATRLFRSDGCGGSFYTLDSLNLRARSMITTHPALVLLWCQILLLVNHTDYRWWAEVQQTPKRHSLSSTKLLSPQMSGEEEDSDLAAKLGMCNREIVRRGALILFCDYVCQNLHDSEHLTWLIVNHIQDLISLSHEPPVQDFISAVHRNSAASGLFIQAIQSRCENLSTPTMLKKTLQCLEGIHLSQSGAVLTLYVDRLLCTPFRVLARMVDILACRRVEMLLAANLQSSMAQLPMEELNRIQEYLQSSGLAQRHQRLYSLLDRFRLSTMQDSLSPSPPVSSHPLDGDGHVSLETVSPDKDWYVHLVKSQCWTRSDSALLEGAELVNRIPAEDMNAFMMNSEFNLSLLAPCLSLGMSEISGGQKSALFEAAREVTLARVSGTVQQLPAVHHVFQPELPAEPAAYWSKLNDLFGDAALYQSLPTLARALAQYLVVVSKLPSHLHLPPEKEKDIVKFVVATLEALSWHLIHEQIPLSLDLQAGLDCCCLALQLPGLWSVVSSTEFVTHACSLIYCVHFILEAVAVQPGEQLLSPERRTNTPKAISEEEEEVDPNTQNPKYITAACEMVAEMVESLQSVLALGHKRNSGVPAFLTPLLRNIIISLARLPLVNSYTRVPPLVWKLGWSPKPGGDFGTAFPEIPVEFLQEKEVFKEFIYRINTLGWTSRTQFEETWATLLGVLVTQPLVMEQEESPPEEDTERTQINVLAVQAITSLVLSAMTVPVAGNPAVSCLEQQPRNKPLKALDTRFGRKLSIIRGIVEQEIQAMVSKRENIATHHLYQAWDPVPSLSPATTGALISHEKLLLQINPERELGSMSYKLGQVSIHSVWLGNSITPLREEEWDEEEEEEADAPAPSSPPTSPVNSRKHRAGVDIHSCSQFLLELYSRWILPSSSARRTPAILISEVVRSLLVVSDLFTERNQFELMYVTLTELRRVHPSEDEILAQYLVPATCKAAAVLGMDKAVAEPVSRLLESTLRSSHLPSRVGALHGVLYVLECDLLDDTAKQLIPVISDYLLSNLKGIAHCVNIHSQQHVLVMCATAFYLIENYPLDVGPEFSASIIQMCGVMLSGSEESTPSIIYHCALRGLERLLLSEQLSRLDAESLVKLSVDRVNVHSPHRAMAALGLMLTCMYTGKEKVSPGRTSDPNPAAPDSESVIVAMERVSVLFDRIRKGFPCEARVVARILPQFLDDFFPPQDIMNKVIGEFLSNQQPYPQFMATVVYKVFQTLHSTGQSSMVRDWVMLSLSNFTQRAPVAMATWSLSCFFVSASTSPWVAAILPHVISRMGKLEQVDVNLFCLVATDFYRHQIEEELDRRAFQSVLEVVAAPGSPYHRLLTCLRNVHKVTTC
Pf apPOL inh: Pf-apPOL DNA polymerase inhibition | Recombinant Pf-apPOL, molecular beacon fluorescence, 1.5 h | inhibition, % at 10 µM | 210,000 compounds, 0.25% hits | AID 1794808
The depositor's hits bear a star; i = inactive; x = no result shown; ! = not active in a repeat. Rule as the data show it: active = inhibition above about 50%; inactive = the rest.

SMILES	mHTT CaM bind	Pf apPOL inh
CN(C)c1ccc(NC(=O)c2ccc(N(C)C)cc2)cc1	72*	-3
COC(=O)CNC(=O)N1CCC2(CC1)Nc1cc(F)ccc1-n1cccc12	33	-5
O=C(/C=C/c1ccccc1)NC(Nc1cccnc1)C(Cl)(Cl)Cl (stereo not drawn)	31	0
CCN(CC)S(=O)(=O)c1cc(S(=O)(=O)c2ccc(Cl)cc2)ccc1C	-33	5
COc1cccc(/C=C2\C(=O)NN(c3cccc(C(F)(F)F)c3)C2=O)c1	85*	-2
Cc1ccc(C)c(NC(=O)CN2CCC3(CC2)N=C(c2ccc(F)cc2)C(=O)N3)c1	51*	8
CCSc1nnc2c(n1)OC(c1ccccc1OC)N(C(C)=O)c1ccccc1-2 (stereo not drawn)	14	5
NNc1nnc(-c2ccccc2)c2ccccc12	68*	2
COc1cccc(C2=NC3(CCNCC3)NC(c3cc(Br)ccc3O)C2)c1 (stereo not drawn)	14	-7
O=C1C2=C(Nc3ccccc3SC2c2ccco2)c2ccccc21 (stereo not drawn)	69*	0
CN(C)c1ccc(/C=C2\C(=O)N(c3ccccc3)N=C2c2ccccc2)cc1	56*	-4
CCC(=O)N(CCC(c1ccc2c(c1)OCO2)c1ccccc1OC)Cc1ccc2c(c1)OCO2 (stereo not drawn)	43	5
COc1cc(/C=N/O)c([N+](=O)[O-])cc1OC	i	x
CC1=N/C(=C\c2ccc([N+](=O)[O-])cc2)C(=O)N1c1ccc(Cl)cc1C	15	-3
O=C(c1cccs1)N1CCN(c2nnc3c(Cl)cccn23)CC1	28	0
O=C(Nc1cccc(Cl)c1)c1cc2cc3ccc(Cl)cc3nc2o1	-4	-2
Cc1ccc(S(=O)(=O)N2CCC(=O)N([C@H](COCc3cccc(Cl)c3)Cc3ccccc3)CC2)cc1	20	-5
Cc1ccccc1-n1nc2c(c1NC(=O)C13CC4CC(CC(C4)C1)C3)CS(=O)(=O)C2	11	78*
COc1ccc(C=C2SC(=S)N(CCCC(=O)NC34CC5CC(CC(C5)C3)C4)C2=O)cc1	16	1
Cn1c(=O)c(C(=O)Nc2ccc([N+](=O)[O-])cc2O)c(O)c2ccccc21	0	-7
Cc1cccc(CN2CCN(C3CCN(C(=O)c4ccc(F)cc4)CC3)C2=O)c1	11	-3
COc1ccc(C2C3=C(CC(C)(C)CC3=O)Nc3nc(-c4ccc(O)cc4)nn32)cc1 (stereo not drawn)	50*	2
O[C@H]1C[C@H](c2ccccc2)N(CC2CCCCC2)C[C@@H]1n1cc(-c2ccc(F)cc2)nn1	55*	1
CCN1c2cc(F)ccc2C(=O)NC12CCN(C(=O)c1ccc(C)cc1)CC2	-8	1
Cc1noc(C)c1C1CCCN1Cc1ccc(F)c(Br)c1 (stereo not drawn)	13	2
SMILES	mHTT CaM bind	Pf apPOL inh
Clc1ccc(C2=NN3C(C2)c2ccccc2OC3c2ccco2)cc1 (stereo not drawn)	87*	-2
CCS(=O)(=O)N1CCC(n2c(-c3ccc(OC)cc3)nc3cccnc32)C1 (stereo not drawn)	23	-2
Cn1c(CN2CCN(C(=O)c3ccc([N+](=O)[O-])o3)CC2)nc2ccccc21	-5	53*
COc1ccc(CC(=O)Nc2ccccc2)cc1OC	-2	-6
CC1(C)CC(=O)C2=C(C1)N=C1c3ccccc3C(=O)C1C2c1cccc([N+](=O)[O-])c1 (stereo not drawn)	51*!	-2
CC(=O)N1CC(C(=O)NCc2ccccn2)CCC1c1ccc(F)c(C)c1 (stereo not drawn)	80*	-15
CCOc1ccc(N=C2C(=O)N(CN3CCCC(C)C3)c3ccccc32)cc1 (stereo not drawn)	10	-1
OC(COc1ccc(C23CC4CC(CC(C4)C2)C3)cc1)C[N+]1(Cc2ccccc2)CCOCC1 (stereo not drawn)	100*	-61
CCCC(=O)Nc1c2c(nn1-c1ccccc1C)CS(=O)(=O)C2	1	-1
Cn1nc(C(=O)NCc2ccc3c(c2)OCO3)c2c1CCN(C(=O)c1ccco1)C2	-4	-8
c1cc2c(cc1CN1CCc3nc(Nc4ccc5c(c4)OCCO5)ncc3C1)OCCO2	71*	-1
O=C(c1ccc(F)cc1)N1CCN(c2ccccc2)CC1	-2	-3
O=C(O)c1ccc(S(=O)(=O)CC2CCCO2)c([N+](=O)[O-])c1 (stereo not drawn)	0	-4
COc1cc2[nH]c(=O)n(CCCC(=O)NCCc3c[nH]c4ccccc34)c(=O)c2cc1OC	25	-4
CC(C)NC(=O)Cn1cccc1-c1nc(-c2ccccc2)cs1	-3	-1
COc1ccc(Cl)cc1NC(=O)c1c(NCc2cccs2)sc2c1CCC2	26	-15
CC(=O)c1cccc(NC(=O)N2CCc3c(c(COc4ccc(F)cc4)nn3C)C2)c1	35	0
O=c1sc2c(n1-c1ccccc1)SCC1COc3ccccc3C21 (stereo not drawn)	66*	-14
O=C1C(=CC=Cc2ccco2)Oc2cc(O)ccc21	58*!	51*
O=C1Nc2ccccc2/C1=c1/sc2n(c1=O)CN(c1cccc(Br)c1)CN=2	44	-11
O=C(c1ccc(F)cc1)N1CCCC2(CC(c3ccncc3)=CO2)C1 (stereo not drawn)	-13	-5
Cc1ccccc1OCC(=O)N1N=C(c2ccc(Br)cc2)CC1(O)C(F)(F)F (stereo not drawn)	93*	1
COc1ccc(C2CC(c3ccc(Cl)cc3Cl)Nc3nc(N)nn32)cc1 (stereo not drawn)	42	-4
O=C(Nc1nc(-c2ccccn2)cs1)c1nc2ccccc2s1	100*	-76
CC(=O)Nc1c2c(nn1-c1cccc(C)c1C)CSC2	41	-9
SMILES	mHTT CaM bind	Pf apPOL inh
CCN(CC)C(=O)c1c[nH]c2ccc(S(=O)(=O)Nc3ccccc3C)cc2c1=O	16	-17
COc1ccc(NC(=O)Nc2cc(C)ccn2)cc1	-3	-4
COc1cccc2c1OC1(CCCCC1)N1N=C(c3ccccc3)CC21 (stereo not drawn)	13	-4
Cc1ccc(N(C)C(=O)C2CCCN(c3ncnc4c3nc3n4CCCCC3)C2)cc1C (stereo not drawn)	39	4
O=C(NC1CC(O)C(CO)C1)c1ccc2[nH]ccc2c1 (stereo not drawn)	8	2
CCCCn1cnc2scc(-c3ccc(Br)cc3)c2c1=O	-12	-10
O=C(NCc1ccc(F)cc1)c1nc(N2CCCC2)c2oc3ccccc3c2n1	-10	-2
CCN(CC)C(=O)C1CCN(c2nc3ccc(-c4cccs4)nc3s2)CC1	64*	-1
Cc1cc(O)c(C=Nc2cc(Cl)ccc2O)cc1C	52*	-8
CN(C)CCNC(=O)C1COC2(CCCCC2)N1C(=O)c1cccc(F)c1 (stereo not drawn)	4	-3
CC(=O)c1c(C)oc2c1c1c(c3ccccc32)OCN(C2CC(C)(C)NC(C)(C)C2)C1	78*	7
Cc1ccccc1C(=O)N1CCC(c2nc(C(=O)N3CCCC3)c(C)o2)CC1	10	2
Cn1c(C(=O)N2CCC(N3CCCCC3)CC2)cc2c1CCN(Cc1ccccc1)C2	31	-2
NC(=O)c1nc(-c2ccccc2)nc2c1OCO2	13	-2
Nc1ccccc1C(=O)NNC(=O)c1ccc(Cl)cc1	x	7
O=C1C(=Cc2cccnc2)Oc2c1ccc1c2CN(CCc2cccs2)CO1	20	7
Cc1cccc(C)c1-n1nnc(C(=O)NCC2CCCO2)c1C (stereo not drawn)	-10	-4
CCOc1ccc(C2=C(CN3CCOCC3)C(c3ccccc3)c3ccccc3O2)cc1 (stereo not drawn)	15	-1
CCOC(=O)Oc1ccc2c(=O)c(Oc3ccccc3Cl)coc2c1	28	-3
Cc1cc(C)c(NC(=O)c2ccc(Cl)cc2Cl)c(Cl)c1	-5	28
